Source: PubChem
Hits are enriched below; roughly 10% of the tested compounds scored in any of these assays.
NPR1 antag – blocks ANP-stimulated signaling of human Npr1 receptor; P16066; HEK293 hNpr1 GloSensor cGMP, ANP-stimulated luminescence; Potency, µM (top dose mostly 46.3 µM), inactives show at the highest dose activity change, negative = inhibition, hits mostly inhibitors; 76,000 tested, 1.6% active; calls by dose curve; note: nearly all actives have a fitted effect of over 60% in size
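HEK293 cells stably expressing human Npr1 and cGMP GloSensor pGS-40F, loaded 2 h with 2% GloSensor reagent, given compound 30 min at room temperature. Luminescence read before and 20 min after 0.1 nM hNppA.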
NIH3T3 tox – kills NIH 3T3 cells; NIH 3T3 viability, CellTiter-Glo ATP luminescence, 48-72 h; Potency, µM (series often up to 96.7 µM), without a hit: at the top dose activity change, negative = cytotoxicity, usual class: inhibitors; 94,000 tested, 4.3% active; note: nearly all actives have a fitted effect of over 55% in size
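Cytotoxicity was measured by CellTiter-Glo ATP luminescence after 48 or 72 h compound exposure at 37 °C. Mouse NIH 3T3 fibroblasts were seeded at 400 cells/well and dosed by 23 nL pin transfer.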
GPT2 inhibitor – blocks human glutamate pyruvate transaminase 2; Q8TD30; Recombinant GPT2, coupled pyruvate oxidase/HRP Amplex Red fluorescence; Potency, µM (doses to about 57.7 µM), inactives show top-dose activity change, negative = inhibition, usual class: inhibitors; 100,000 tested, 0.25% active; note: nearly all actives have a fitted effect of over 60% in size
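GPT2 10ng/uL, a-KG 250uM, L-Ala 2mM, HEPES pH7.5 + 0.0001% Tween; 30 min RT. Then Amplex mix (PO/HRP/ThPP), 30 min RT dark, fluorescence. AOA 50uM used as positive control.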
Luciferase inh – inhibitors of firefly (Photinus pyralis) luciferase. P08659. purified P. pyralis luciferase, luminescence, biochemical. Potency, µM (titrated, usually from 115 µM), hits mostly inhibitors. 76,000 tested, 2.5% active. AID 1347043; note: nearly all actives have a fitted effect of over 65% in size
Target sequence (P08659 whole entry, looked up): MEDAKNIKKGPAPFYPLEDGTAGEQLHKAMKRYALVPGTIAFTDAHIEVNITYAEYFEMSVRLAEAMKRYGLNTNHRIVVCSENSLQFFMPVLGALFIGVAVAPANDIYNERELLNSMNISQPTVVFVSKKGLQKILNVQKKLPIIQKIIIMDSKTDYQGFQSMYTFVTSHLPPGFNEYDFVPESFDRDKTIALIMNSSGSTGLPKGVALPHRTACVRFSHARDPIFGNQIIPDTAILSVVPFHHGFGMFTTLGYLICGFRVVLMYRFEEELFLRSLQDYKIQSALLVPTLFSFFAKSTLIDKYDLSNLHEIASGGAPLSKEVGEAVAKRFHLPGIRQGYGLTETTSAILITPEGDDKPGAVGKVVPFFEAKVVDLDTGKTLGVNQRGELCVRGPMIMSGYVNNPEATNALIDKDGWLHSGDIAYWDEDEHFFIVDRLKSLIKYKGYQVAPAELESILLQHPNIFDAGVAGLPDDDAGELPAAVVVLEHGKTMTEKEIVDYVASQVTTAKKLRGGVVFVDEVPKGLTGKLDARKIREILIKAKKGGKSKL
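Purified 10nM P. pyralis luciferase with 10uM D-luciferin and 10uM ATP in 50mM Tris acetate pH 7.5, 10mM Mg acetate, 0.01% Tween-20, 0.05% BSA. qHTS titration; luminescence read by CCD imager.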
HEK293 tox – HEK 293 cell cytotoxicity; HEK 293 viability, ATP luminescence (CellTiter-Glo), 48-72 h; Potency, µM (series often up to 115 µM), without a hit: top-dose activity change, negative = cytotoxicity, hits mostly inhibitors; 94,000 tested, 6.6% active; AID 1345083; note: nearly all actives have a fitted effect of over 60% in size
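Read-out: CellTiter-Glo ATP luminescence. Cells: HEK 293, 250 cells/well. Exposure: 48 or 72 hr, 37 degree Celsius.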
Active calls of the source: *; i = inactive; u = inconclusive; x = no result shown; [ ] = dose if it differs, or a comment. Unless noted, calls come from the whole dose curve; as a rule, active = well fitted curve in the direction sought with a large enough effect; inconclusive = small, poorly fitted or top-dose-only effect, or another doubt; inactive = no such curve, though single readings can be large; an effect the other way counts as inactive or inconclusive. % is set by controls: 0 for no effect and ±100 for the full control effect; potency is the fitted concentration of half-maximal effect.

SMILES | NPR1 antag | NIH3T3 tox | GPT2 inhibitor | Luciferase inh | HEK293 tox
CCCCCNC(=O)CC(c1cccc(OC)c1OC)c1c[nH]c2c(CC)cccc12 (stereo not given) | 0% | u | i | i | 45µM*
COCCN1CCCCCC(O)c2cc(C(=O)NCc3ccc(N4CCC(C)CC4)cc3)ccc21 (stereo not given) | -9% | 28µM* | i | u | u
C[C@]1(CO)[C@H]2Cc3sc(NC(=O)c4ccc(F)cc4)nc3[C@@H](CC(=O)NCc3cccs3)[C@]2(C)CC[C@H]1O | -17% | u | -6% | i | u
CC(C)CCN1CCOc2cc(C(=O)N(C)c3cccnc3)ccc2C1 | -15%[70.6 µM] | u | 4%[88.5 µM] | i | 112µM*
Cc1cc(F)ccc1OCC(=O)c1ccc2c(c1)N(C(C)C(=O)N1CCCCC1)C(=O)CO2 (stereo not given) | -4% | u | i | u | 50µM*
CCN1CC(C)(C)CN([S+](=O)([O-])c2ccc(C)cc2)CC1=O | x | u | x | x | -20%
CCOC(=O)C1(Cc2ccccc2C)CCCN(C(=O)c2cc[n+]([O-])cc2)C1 (stereo not given) | 14% | i | -5% | i | -2%
CCOc1ccc(NC(=O)N2CCc3cc(OC)c(OC)cc3C2CNC(=O)NC(C)(C)C)cc1 (stereo not given) | -15% | -21% | 0% | i | u
CC(C)CCN1CCC(Cc2ccc(C(=O)NC3CC3)cc2)CC1 | -3% | u | i | i | u
Cc1ccccc1-c1cc(-c2ccc(=O)[nH]c2)c2cncn2c1 | -12%[70.6 µM] | 25µM* | 0%[88.5 µM] | i | 71µM*
CC1=NS(=O)(=O)N(Cc2ccccc2)C=C1C(=O)OCc1nc(-c2ccccc2F)no1 | -19% | u | -4% | i | -29%
FC(F)(F)c1cccc(-c2nccn3c(C4CN(Cc5ccc6cn[nH]c6c5)C4)ncc23)c1 | -16% | 40µM* | 4% | i | 45µM*
COc1cccc(CN2CCc3nc(C(=O)NCC4CC4)oc3CC2)c1 | -30%[70.6 µM] | u | 3%[88.5 µM] | i | u
COc1ccc2c(c1)OCC(CNC(=O)c1cc(-c3ccncc3)n[nH]1)C2 (stereo not given) | -9% | u | 1% | i | u
O=C(N[C@H]1CCN2C(=O)c3ccc(Cl)cc3NC(=O)[C@H]12)c1cccs1 | 1%[70.6 µM] | 89µM* | 4%[88.5 µM] | i | -7%[172 µM]
Cc1cc(C)cc(C(=O)NC2CCN(c3cnn(CC4CC4)c(=O)c3)CC2)c1 | -14% | -17% | -10% | i | -19%
Cc1ccc(-n2nc(C)c([C@@H]3C=C[C@@H](NC(=O)CC(C)(C)CC(=O)O)C3)c2C)cc1Cl | -8% | u | 5% | i | -19%
Cc1noc(C)c1-c1cc2cc(C(C)C)oc2c(NC2CCOCC2)n1 | 1%[70.6 µM] | u | -1%[88.5 µM] | i | 100µM*
COCCCNc1ccnc(-c2nnc(C)n2-c2ccccc2)c1 | -14%[70.6 µM] | 100µM* | -27%[88.5 µM] | i | -10%[172 µM]
COc1ccc(C(=O)N2CCC3(CC2)CC(Cc2nc(-c4ccccc4)no2)CCO3)cc1 (stereo not given) | 7.1µM* | u | i | u | 13µM*
CSc1ccc(-c2cccc(CN3CCC(N[S+](=O)([O-])c4ccc(C)cc4)CC3)c2)cc1 | x | 14µM* | x | x | 20µM*
CSc1ccc(-c2cccc(C(=O)NCCNC(=O)Cc3cccc(Cl)c3)c2)cc1 | x | -29% | 2% | x | u
Cc1ccc(C(=O)N2CCN(Cc3ccccc3-c3ccc(C)c(Cl)c3)CC2)cc1 | x | u | 4% | x | 40µM*
COc1ccc(-c2ccc(C(=O)N3CCN(C(=O)c4ccccc4C)CC3)cc2)nn1 | x | i | x | x | -5%
O=C(Nc1ccc(Cl)cc1)N1CCN(Cc2ccccc2-c2cccnc2)CC1 | x | 35µM* | -10% | x | u
SMILES | NPR1 antag | NIH3T3 tox | GPT2 inhibitor | Luciferase inh | HEK293 tox
Cc1cccc2c1nc1n2[C@@H](CNCc2ccc(C#N)cc2)COC1 | u | u | i | i | u
Cc1ccc(OCc2nc(C3CCCCN3C(=O)C3CC3)no2)cc1 (stereo not given) | x | u | -9% | x | u
COC(=O)[C@@H]1Cc2c([nH]c3ccccc23)[C@H]2C[C@H](NCCNC(C)=O)C[C@@H](c3ccc(C(F)(F)F)cc3)N21 | 0% | 28µM* | 1% | i | 20µM*
O=[S+]1([O-])NC2(CCN(CC3CCCCC3)CC2)COc2ccccc21 | x | 3% | -12% | x | 0%
C=CCOc1c(OC)ccc2c1CN(CC)C(=O)CCN2CC(O)COc1ccc(OC)cc1 (stereo not given) | x | u | x | x | 40µM*
COc1ccc(-c2nn(-c3cc(C)ccc3C)c(OC(C)=O)c2-c2ccc(NC(C)=O)cc2)c(OC)c1 | -10% | -14% | 2.8µM* | i | -15%
O=c1ncn(CC2CC2)c2ccc(N3CCC(c4ccccc4)CC3)nc12 | -2%[70.6 µM] | -22%[138 µM] | i | 56µM* | u
O=C(OCc1ccccc1)N1CCOCC12CCN(Cc1ccccc1)CC2 | -14%[70.6 µM] | u | i | i | 25µM*
CCOC(=O)[C@@H]1[C@@H](OC)C(=O)N(C)C12CCN(C(=O)c1cc(OC)c(OC)c(OC)c1)CC2 | x | u | x | x | -2%
Cn1ncc2c(N3CCN(S(N)(=O)=O)CC3)nc(-c3cccnc3)nc21 | 5% | 40µM* | 0% | i | u
O=C(C1CC1)N1CCCN(CCc2ccccc2)c2ccccc21 | -15% | 32µM* | i | i | u
CCCN1C(=O)CCc2cc(NC(=O)c3ccc(C)s3)ccc21 | -10% | u | -2% | u | 35µM*
COc1ccc(OCc2cc(C(=O)NC(C)CCO)n[nH]2)c(Cl)c1 (stereo not given) | -1% | -26% | 3% | u | -13%
Cc1ccc(C)c([S+](=O)([O-])c2nnn3c2nc(NC2CCCC2)c2ccccc23)c1 | x | u | i | x | u
C=CCOC(=O)C1=C(C)N=C2SC=C(CC(=O)N3CCOCC3)N2C1c1ccc(C)cc1C (stereo not given) | u | -15% | -6% | u | u
N#Cc1ccc(C(=O)N2CCC(n3cc(-c4nc(-c5ccccc5)no4)nn3)CC2)cc1 | 0% | u | i | u | u
Oc1ccc(NCCN2CCCC2)cc1 | x | 45µM* | i | x | u
Cc1ccc2c(n1)N(C)[C@H](CO)CCN(CC1CCCCC1)C2 | -3%[70.6 µM] | u | -25%[88.5 µM] | i | 45µM*
CCOc1ccccc1C(=O)N1CCN(c2cc(-c3ccc(F)cc3)[nH]n2)CC1 | -11% | u | i | i | u
Cc1cc(NC(=O)C2CCN(c3cc(C(F)(F)F)ncn3)CC2)ccc1Br | u | 32µM* | i | i | 25µM*
CCN1c2cc(C(=O)Nc3ccc(OC)c(Cl)c3)ccc2C(=O)N2CCCCC21 (stereo not given) | -26% | 22µM* | i | i | 35µM*
